According to PubChem BioAssay:
The source made the active and inactive calls. Unless noted, how the calls were made is not given here.

Assays:
[1] = anti-His antibody binders, primary screen, artefact control for SMM control protein annotation, biochemical, small-molecule microarray, 635 nm fluorescence (AID 1128); conditions: anti-His Alexa647 antibody binding, higher = more signal;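 further: score merges feature fluorescence with signal-to-noise for each printed compound spot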
[2] = system: Human papillomavirus type 1a E7 protein (residues 1-88); test: HPV1a E7 small-molecule binders, primary screen, biochemical, small-molecule microarray, residues 1-88, 635 nm (AID 1129); conditions: small-molecule microarray binding, fluorescence 635 nm; higher = more signal
[3] = target: Focal adhesion kinase 1 (Homo sapiens) (UniProt Q05397); test: small-molecule microarray binders of FAK, primary screen, biochemical, 635/667 nm fluorescence, BSA, DTT (AID 1130); conditions: PTK2 binding, 635 nm fluorescence, higher = more signal;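 further: composite of spot emission at 667 nm and signal to noise over triplicate slides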
[4] = system: Fibrinogen (Alexa647-labelled); test: fibrinogen binders on compound microarrays, profiling panel, artefact control for SMM control-protein annotation, biochemical, small-molecule microarray, 635/667 nm fluorescence (AID 1131); conditions: fibrinogen-A647 binding fluorescence, higher = more signal;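 further: z-score merges 667 nm fluorescence with per-spot signal-to-noise over triplicate slides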
[5] = target: Follistatin (Homo sapiens) (UniProt P19883); test: follistatin binders on small-molecule microarrays, primary screen, biochemical, small-molecule microarray, 635/667 nm fluorescence (AID 1132); conditions: FST binding, 635 nm fluorescence, higher = more signal
[6] = target: Fibroblast growth factor 2 (Homo sapiens) (UniProt P09038); test: FGF2 binders on small-molecule microarrays, primary screen, biochemical, small-molecule microarray, 635/667 nm fluorescence (AID 1133); conditions: small-molecule microarray binding, FGF2, fluorescence 635/667; higher = more signal
[7] = mitochondrial membrane potential change in A549 cells, profiling panel, cell-based, JC-1 fluorescence, basal, 24 h, 100 nL (AID 1138); conditions: higher = more signal;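 further: A549 lung adenocarcinoma cells under basal conditions with no added stimulus; test concentration not given here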
[8] = system: Lefty1; test: Lefty1 binders on small-molecule microarrays, primary screen, biochemical, small-molecule microarray, 635/667 nm fluorescence (AID 1139); conditions: small-molecule microarray binding, fluorescence 635/667; higher = more signal
[9] = system: wheat germ agglutinin (Triticum aestivum), Alexa647-labelled; test: wheat germ agglutinin binders on compound microarrays, profiling panel, artefact control for SMM control-protein annotation, biochemical, small-molecule microarray, 635/667 nm fluorescence (AID 1140); conditions: WGA-A647 binding, 635 nm fluorescence, higher = more signal;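 further: score merges 667 nm feature emission with signal to noise over triplicate slides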
[10] = target: Luciferin 4-monooxygenase (Photinus pyralis) (UniProt P08659); test: firefly luciferase enzyme inhibitors, primary screen, biochemical, luminescence, purified enzyme, 2006 set (AID 1141); conditions: SteadyGlo luminescence, 30 min, higher = more signal, called active from +8 up or from −8 down;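 further: cell-free assay with purified firefly luciferase at 100 ng per well in PBS; test concentration not given here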
[11] = system: Wnt5a (protein binding on small-molecule microarray); test: Wnt5a binders on small-molecule microarray, primary screen, biophysical, 635/667 nm fluorescence (AID 1142); conditions: 635 nm fluorescence, higher = more signal;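 further: fluorescence read at 667 nm with signal to noise per printed feature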
[12] = cell viability in Huh7 cells, primary screen, cytotoxicity control for HCV replication inhibitor project, CellTiter-Glo luminescence, basal, 48 h (AID 1143); conditions: Huh7 HCV replicon, higher = more signal, called active from +8 up or from −8 down;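 further: Huh7 hepatoma cells carrying a hepatitis C replication reporter with no stimulus; test concentration not given here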
[13] = P. aeruginosa biofilm formation inhibitors, primary screen, PAO1 strain, BacTiter-Glo luminescence, LB-PBS (AID 1144); conditions: 12 h, higher = more signal
[14] = CREB reporter modulators without forskolin, primary screen, cell-based, PC12, CRE-LacZ reporter, unstimulated (AID 1145); conditions: no forskolin, luminescence, 4.5 h, higher = more signal, called active from +8 up or from −8 down
[15] = CREB reporter modulators under forskolin, primary screen, cell-based, PC12, CRE-LacZ reporter, forskolin-stimulated (AID 1146); conditions: luminescence, 4.5 h, higher = more signal, called active from +8 up or from −8 down;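 further: PC12 cells with 6xCRE LacZ reporter stimulated by forskolin 10 µM; beta-galactosidase reporter signal reflecting CREB driven transcription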
[16] = target: Streptavidin (Streptomyces avidinii) (UniProt P22629); test: streptavidin binders on small-molecule microarray, primary screen, artefact control for SMM compound annotation, biophysical, 635/667 nm fluorescence (AID 1147); conditions: streptavidin binding, higher = more signal;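 further: signal reflects streptavidin binding to arrayed compounds as a control protein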
[17] = small-molecule binders of probe aInhba, primary screen, biochemical, small-molecule microarray, 635/667 nm fluorescence (AID 1148); conditions: higher = more signal;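 further: score merges 667nm spot fluorescence with signal-to-noise for antibody binding to printed compounds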
[18] = target: Torsin-1A (Homo sapiens) (UniProt O14656); test: torsin A binders from cell lysate, primary screen, small-molecule microarray, wild-type, 635/667 nm (AID 1149); conditions: COS7 hTOR1A-WT lysate, 635 nm fluorescence, higher = more signal
[19] = target: Torsin-1A (Homo sapiens) (UniProt O14656); test: small-molecule binders of mutant TOR1A in lysate, primary screen, cell lysate, small-molecule microarray, COS7 lysate, 635/667 nm fluorescence (AID 1150); conditions: COS7 hTOR1A mutant lysate, 635 nm fluorescence, higher = more signal;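 further: score pools 667 nm emission and signal to noise measuring lysate protein binding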
[20] = system: Sonic hedgehog protein (Shh); test: small-molecule binders of Shh protein, primary screen, biochemical, small-molecule microarray, 635/667 nm fluorescence (AID 1151); conditions: small-molecule microarray binding, 635 nm fluorescence; higher = more signal;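 further: Shh protein binding to compounds spotted on small-molecule microarray slides; score combines spot fluorescence intensity with signal-to-noise across triplicate slides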

Sequence of Luciferin 4-monooxygenase (Photinus pyralis) (P08659 whole entry, looked up): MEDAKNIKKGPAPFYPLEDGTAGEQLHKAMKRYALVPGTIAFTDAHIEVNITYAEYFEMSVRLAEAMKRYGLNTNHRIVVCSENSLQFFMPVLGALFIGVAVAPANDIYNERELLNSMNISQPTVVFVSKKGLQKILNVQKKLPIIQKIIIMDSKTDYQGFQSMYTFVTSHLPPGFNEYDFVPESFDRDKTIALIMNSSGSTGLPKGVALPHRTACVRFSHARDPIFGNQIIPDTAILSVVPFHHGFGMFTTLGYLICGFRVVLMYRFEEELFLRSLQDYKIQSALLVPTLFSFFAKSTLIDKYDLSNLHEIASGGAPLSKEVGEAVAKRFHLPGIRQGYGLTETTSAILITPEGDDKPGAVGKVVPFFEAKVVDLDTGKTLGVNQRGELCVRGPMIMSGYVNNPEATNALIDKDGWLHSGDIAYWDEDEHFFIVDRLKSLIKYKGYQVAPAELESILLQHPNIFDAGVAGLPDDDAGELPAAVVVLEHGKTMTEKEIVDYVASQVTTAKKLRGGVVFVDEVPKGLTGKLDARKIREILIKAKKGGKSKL
Sequence of Fibroblast growth factor 2 (Homo sapiens) (P09038 whole entry, looked up): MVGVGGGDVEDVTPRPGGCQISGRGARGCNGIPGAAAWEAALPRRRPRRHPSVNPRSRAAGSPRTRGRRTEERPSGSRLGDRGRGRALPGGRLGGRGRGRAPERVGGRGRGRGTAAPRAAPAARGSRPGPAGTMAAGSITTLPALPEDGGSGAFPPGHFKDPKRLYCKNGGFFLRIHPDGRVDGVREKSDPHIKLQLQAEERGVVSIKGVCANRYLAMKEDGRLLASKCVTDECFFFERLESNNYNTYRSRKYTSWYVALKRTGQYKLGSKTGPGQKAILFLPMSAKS
Sequence of Focal adhesion kinase 1 (Homo sapiens) (Q05397 whole entry, looked up): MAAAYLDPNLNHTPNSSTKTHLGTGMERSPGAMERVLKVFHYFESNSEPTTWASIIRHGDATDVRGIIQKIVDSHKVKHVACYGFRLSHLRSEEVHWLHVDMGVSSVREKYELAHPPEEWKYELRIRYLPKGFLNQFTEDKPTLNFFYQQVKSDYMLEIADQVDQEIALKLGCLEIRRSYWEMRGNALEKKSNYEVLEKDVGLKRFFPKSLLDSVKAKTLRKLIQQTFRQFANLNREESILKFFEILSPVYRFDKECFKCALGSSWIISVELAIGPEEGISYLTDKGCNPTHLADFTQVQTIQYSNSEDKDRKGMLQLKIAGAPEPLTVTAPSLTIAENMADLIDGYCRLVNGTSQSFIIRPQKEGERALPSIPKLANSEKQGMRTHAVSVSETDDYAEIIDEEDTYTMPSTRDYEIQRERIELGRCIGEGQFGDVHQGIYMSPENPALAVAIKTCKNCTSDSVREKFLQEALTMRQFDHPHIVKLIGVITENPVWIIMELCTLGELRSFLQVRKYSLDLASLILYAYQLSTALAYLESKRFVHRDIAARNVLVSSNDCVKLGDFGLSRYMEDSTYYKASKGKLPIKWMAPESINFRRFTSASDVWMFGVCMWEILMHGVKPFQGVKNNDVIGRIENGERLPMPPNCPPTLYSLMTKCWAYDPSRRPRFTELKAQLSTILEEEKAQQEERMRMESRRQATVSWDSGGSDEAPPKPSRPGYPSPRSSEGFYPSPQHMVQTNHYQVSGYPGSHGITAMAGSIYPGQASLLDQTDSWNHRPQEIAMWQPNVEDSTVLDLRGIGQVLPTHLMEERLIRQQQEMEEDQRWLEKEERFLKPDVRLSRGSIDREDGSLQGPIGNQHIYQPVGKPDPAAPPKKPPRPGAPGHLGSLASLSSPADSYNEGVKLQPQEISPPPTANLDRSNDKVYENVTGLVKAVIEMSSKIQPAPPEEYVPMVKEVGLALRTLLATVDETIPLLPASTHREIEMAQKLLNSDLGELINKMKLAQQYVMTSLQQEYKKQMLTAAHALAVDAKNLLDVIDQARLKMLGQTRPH
Sequence of Torsin-1A (Homo sapiens) (O14656 whole entry, looked up): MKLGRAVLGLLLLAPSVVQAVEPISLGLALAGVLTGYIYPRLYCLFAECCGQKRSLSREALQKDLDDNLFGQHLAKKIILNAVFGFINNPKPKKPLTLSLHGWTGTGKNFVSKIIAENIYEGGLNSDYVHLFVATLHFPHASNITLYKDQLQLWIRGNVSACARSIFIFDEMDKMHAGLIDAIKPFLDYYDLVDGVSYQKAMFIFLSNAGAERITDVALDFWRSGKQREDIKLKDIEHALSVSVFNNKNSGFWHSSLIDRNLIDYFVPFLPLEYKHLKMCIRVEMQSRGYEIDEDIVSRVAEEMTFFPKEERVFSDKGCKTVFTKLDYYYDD
Sequence of Streptavidin (Streptomyces avidinii) (P22629 whole entry, looked up): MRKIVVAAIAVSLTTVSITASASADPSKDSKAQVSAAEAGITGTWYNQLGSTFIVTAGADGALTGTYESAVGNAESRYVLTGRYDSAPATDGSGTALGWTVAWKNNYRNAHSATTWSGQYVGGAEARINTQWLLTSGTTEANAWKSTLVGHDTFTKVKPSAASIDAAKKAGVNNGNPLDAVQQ
Sequence of Follistatin (Homo sapiens) (P19883 whole entry, looked up): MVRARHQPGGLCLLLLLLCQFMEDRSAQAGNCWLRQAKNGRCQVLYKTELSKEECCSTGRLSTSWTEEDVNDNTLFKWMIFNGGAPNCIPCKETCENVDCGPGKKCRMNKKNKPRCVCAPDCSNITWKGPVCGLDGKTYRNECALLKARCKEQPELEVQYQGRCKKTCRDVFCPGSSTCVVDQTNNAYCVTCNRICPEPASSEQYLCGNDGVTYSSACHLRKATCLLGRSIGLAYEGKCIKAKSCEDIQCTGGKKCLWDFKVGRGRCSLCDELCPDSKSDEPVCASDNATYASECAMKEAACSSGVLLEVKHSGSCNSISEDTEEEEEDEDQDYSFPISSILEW

| SMILES | composite z-score [1] | composite z-score [2] | composite z-score [3] | composite z-score [4] | composite z-score [5] | composite z-score [6] | z-score [7] | composite z-score [8] | composite z-score [9] | z-score [10] | composite z-score [11] | z-score [12] | z-score [13] | z-score [14] | z-score [15] | composite z-score [16] | composite z-score [17] | composite z-score [18] | composite z-score [19] | composite z-score [20] |
| --- | --- | --- | --- | --- | --- | --- | --- | --- | --- | --- | --- | --- | --- | --- | --- | --- | --- | --- | --- | --- |
| NCCCCCNC(=O)[C@@H]1C[C@@H]2C(=O)N[C@@H](Cc3ccccc3)C(=O)N2[C@@H]1c1cccc(OCCO)c1 | 1.63 | -0.074 | 0.123 | 0.968 | 0.574 | 0.635 | -0.505 | 0.325 | 1.12 | -0.435 (inactive) | 0.0984 | 0.213 (inactive) | 0.205 (inactive) | 0.415 (inactive) | 0.201 (inactive) | 0.44 | -0.182 | 0.89 | 0.373 | 0.867 |
| COc1ccc(C(O)C2C=CC3C(=O)N(c4ccccc4)C(=O)C3N2Nc2ccccc2F)cc1OCc1ccccc1 (stereo not given) | 0.981 | 1.22 | 1.37 | 0.991 | 0.634 | -0.179 | 0.383 | -0.454 | 1.18 | -0.237 (inactive) | 0.353 | 0.0131 (inactive) | -0.547 (inactive) | -0.143 (inactive) | -0.269 (inactive) | 1.47 | 1.14 | 0.281 | 0.671 | -0.876 |
| O=C1O[C@H](c2ccccc2)[C@H](c2ccccc2)N2[C@H]1[C@@H](C(=O)NC[C@H](O)c1ccccc1)[C@]1(C(=O)Nc3ccccc31)[C@H]2c1ccc(OCCO)cc1 | 1.77 | 1.2 | 1.06 | 0.743 | 0.992 | 0.655 | -0.253 | 0.0702 | 0.864 | -0.609 (inactive) | 0.187 | -2.93 (inactive) | -1.13 (inactive) | -0.0784 (inactive) | -0.499 (inactive) | 0.261 | -0.0044 | 1.55 | 0.492 | 0.297 |
| COC(=O)[C@@]1(Cc2ccc(OC)cc2)[C@H]2c3cc(C(=O)N(C)C)n(Cc4cccc5ccccc45)c3C[C@H]2CN1C(=O)c1ccccc1 | 1.54 | 1.26 | 0.306 | 1.02 | 0.202 | -0.225 | -0.78 | 0.566 | 1.03 | 0.629 (inactive) | 1.44 | -4.45 (inactive) | -0.0601 (inactive) | 0.0075 (inactive) | 0.458 (inactive) | 0.697 | 0.943 | 0.817 | 1.14 | 0.659 |
| CC(C)(C)OC(=O)CC[C@]1(C(=O)O)N=C(c2ccc(OCCCO)cc2)O[C@H]1c1ccccc1N=[N+]=[N-] | 1.95 | 0.815 | 0.238 | 0.882 | 0.891 | 0.0606 | -0.974 | -0.811 | 0.963 | -10.5 (active) | 0.629 | -0.686 (inactive) | 0.448 (inactive) | -0.38 (inactive) | -0.658 (inactive) | 1.32 | 0.825 | -0.09 | 0.414 | -0.815 |
